Results on six compounds are retold here after PubChem BioAssay (NCATS).

In experiment [1] the target is ATP-dependent 6-phosphofructokinase (Trypanosoma brucei brucei) (UniProt O15648). As to the kind of experiment: qHTS Assay to Find Inhibitors of T. brucei phosphofructokinase: hit validation (AID 492961).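 Also: luminescence reports ADP formed as PFK phosphorylates fructose-6-phosphate with ATP; % is scaled to controls: 0 for no effect and ±100 for the full control effect.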 The method, boiled down: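 Compounds titrated; %activity normalized to 0x and 1x enzyme controls, curve-fitted. Readout: ADP-Glo luminescence after 45 min room-temperature reaction of 1.25 nM PFK, 0.1 mM ATP, 0.5 mM F6P, pH 8.0.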

Experiment [2] in a line: qHTS profiling for inhibitors of Plasmodium falciparum proliferation (AID 504749). Also: potency is read from the fitted curve at half-maximal effect.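 As to activity, negative = inhibition: 0% = DMSO vehicle and full inhibition = artemisinin control.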 As to all read-outs here: nearly all actives have a fitted effect of over 60% in size. Particulars: P. falciparum in erythrocytes, SYBR Green DNA, 72 h; for activity, negative = inhibition: at 28.7 µM (top of the series). The method, boiled down:
(§1)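 Each compound contacts P. falciparum-infected red blood cells for 72 h at 37 C; lysis buffer (Tris, EDTA, saponin, Triton X, SYBR Green I) is added and fluorescence measured next morning; values normalized to controls.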

Experiment [3] has as its system 3D7. Described as above. Conditions: P. falciparum in erythrocytes, SYBR Green DNA, 72 h; series mostly up to 28.7 µM. The method, boiled down: as §1
Experiment [4] concerns ATS189. Described as above. Particulars: P. falciparum in erythrocytes, SYBR Green DNA, 72 h; series mostly up to 28.7 µM. Summed up: as §1
Experiment [5] has as its system CP185. The experiment is described as above. Conditions: P. falciparum in erythrocytes, SYBR Green DNA, 72 h; series mostly up to 28.7 µM. Summed up:
as §1

Experiment [6] deals with CP191. The experiment is described as above. Conditions: P. falciparum in erythrocytes, SYBR Green DNA, 72 h; series mostly up to 28.7 µM. Summed up: as §1
Experiment [7] concerns CP192. The experiment is described as above. Particulars: P. falciparum in erythrocytes, SYBR Green DNA, 72 h; series mostly up to 28.7 µM. The method, boiled down:
as §1

For experiment [8], the system named is CP194. The description is as above. Conditions: P. falciparum in erythrocytes, SYBR Green DNA, 72 h; series mostly up to 28.7 µM. The method, boiled down: as §1
Experiment [9] deals with CP211. Described as above. Particulars: P. falciparum in erythrocytes, SYBR Green DNA, 72 h; series mostly up to 28.7 µM. Summed up: as §1
The test system of experiment [10] is CP217. The experiment is described as above. Particulars: P. falciparum in erythrocytes, SYBR Green DNA, 72 h; series mostly up to 28.7 µM. Summed up:
as §1

The subject of experiment [11] is CP238. The description is as above. Particulars: P. falciparum in erythrocytes, SYBR Green DNA, 72 h; series mostly up to 28.7 µM. The method, boiled down:
as §1

The subject of experiment [12] is CP252. Described as above. Conditions: P. falciparum in erythrocytes, SYBR Green DNA, 72 h; series mostly up to 28.7 µM. The method, boiled down:
as §1

Experiment [13] relates to CP262. The experiment is described as above. Particulars: P. falciparum in erythrocytes, SYBR Green DNA, 72 h; series mostly up to 28.7 µM. The method, boiled down: as §1
For experiment [14], the system named is CP265. The experiment is described as above. Conditions: P. falciparum in erythrocytes, SYBR Green DNA, 72 h; series mostly up to 28.7 µM. Summed up:
as §1

Experiment [15] concerns CP269. Described as above. Particulars: P. falciparum in erythrocytes, SYBR Green DNA, 72 h; series mostly up to 28.7 µM. The method, boiled down:
as §1

Experiment [16] concerns CP286. Described as above. Particulars: P. falciparum in erythrocytes, SYBR Green DNA, 72 h; series mostly up to 28.7 µM. The method, boiled down:
as §1

In experiment [17] the test system is CP329. Described as above. Particulars: P. falciparum in erythrocytes, SYBR Green DNA, 72 h; series mostly up to 28.7 µM. Summed up:
as §1

For experiment [18], the system named is Dd2. Described as above. Particulars: P. falciparum in erythrocytes, SYBR Green DNA, 72 h; series mostly up to 28.7 µM. Summed up: as §1
The test system of experiment [19] is FAB9. Described as above. Particulars: P. falciparum in erythrocytes, SYBR Green DNA, 72 h; series mostly up to 28.7 µM. Summed up:
as §1

The subject of experiment [20] is ECU. Described as above. Particulars: P. falciparum in erythrocytes, SYBR Green DNA, 72 h; series mostly up to 28.7 µM. Summed up: as §1

The structures appear in SMILES notation. Values joined by “and” are separate entries in the source; they are usually repeats but may differ in a detail not shown here. Equal values may be shown once. Records with an inconclusive call do not appear. Some compounds were tested as several samples or in several runs, with calls that do not always agree. Active and inactive are the calls of the source. Calls follow the shape of the dose curve; as a rule, active = well fitted curve in the direction sought with a large enough effect; inconclusive = small, poorly fitted or top-dose-only effect, or another doubt; inactive = no such curve, though single readings can be large; an effect the other way counts as inactive or inconclusive.

ATP-dependent 6-phosphofructokinase (Trypanosoma brucei brucei), sequence (O15648 whole entry, looked up): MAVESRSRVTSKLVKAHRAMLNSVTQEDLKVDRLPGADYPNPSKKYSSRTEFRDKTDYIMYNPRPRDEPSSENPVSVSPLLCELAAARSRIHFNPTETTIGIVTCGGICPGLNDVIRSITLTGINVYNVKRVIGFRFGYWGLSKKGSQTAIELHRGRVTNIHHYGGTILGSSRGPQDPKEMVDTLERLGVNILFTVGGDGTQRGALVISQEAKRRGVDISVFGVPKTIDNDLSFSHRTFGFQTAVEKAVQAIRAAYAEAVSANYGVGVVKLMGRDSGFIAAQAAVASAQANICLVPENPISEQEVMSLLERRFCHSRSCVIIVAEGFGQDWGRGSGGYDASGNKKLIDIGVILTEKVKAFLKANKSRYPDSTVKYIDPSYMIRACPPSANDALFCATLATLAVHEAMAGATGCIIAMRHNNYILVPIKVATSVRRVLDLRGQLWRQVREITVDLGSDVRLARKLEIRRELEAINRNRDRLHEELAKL

Regarding `N#C/C(=C1/SCC(c2ccccc2Cl)S1)n1ccnc1` (stereo unspecified), the Potency result in [1], in [3], in [4], in experiment [5], in experiment [6] and in experiment [7] was “inactive” throughout. Moreover, the Potency result in [8], in experiment [9], in experiment [10], in experiment [11], in [12] and in experiment [13] was “inactive” each time. In addition, the Potency entry in [14], in experiment [15], in [16], in experiment [17], in [18] and in [19] was “inactive” each time. Further, the activity, negative = inhibition was -5.78% (inactive) in [2] (parasite line A) and -14.7% (inactive) in [2] (parasite line B).

`CC(C)C(=O)OCC(=O)[C@@]12OC(C3CCCCC3)O[C@@H]1CC1C3CCC4=CC(=O)C=C[C@]4(C)C3[C@@H](O)C[C@@]12C` (stereo partly specified): the Potency entry in experiment [1] is “inactive”. Also, the Potency was 794 nM (active) in experiment [2] (parasite line A); 562 nM (active) in experiment [2] (parasite line B); 1000 nM (active) in experiment [3]; 891 nM (active) in experiment [4]; 794 nM (active) in experiment [5]; 708 nM (active) in [6]. Further, the Potency was 1350 nM (active) in experiment [9]; 794 nM (active) in experiment [10]; 1000 nM (active) in experiment [11]; 1000 nM (active) in experiment [12]; 1000 nM (active) in [14]; 794 nM (active) in [16]. Also, the Potency in experiment [18] was 1410 nM (active); in experiment [20], 1120 nM (active); in experiment [19] it was 2000 nM (active).

Consider `COC(=O)C1C2CC3c4[nH]c5cc(OC)ccc5c4CCN3CC2CC(OC)C1OC` (stereo unspecified), for which the Potency result in [1], in [3], in [4], in experiment [5], in experiment [6] and in [7] was “inactive” each time. For the same compound, the Potency result in [8], in experiment [9], in experiment [10], in [11], in [12] and in experiment [13] was “inactive” throughout. For the same compound, the Potency result in [14], in experiment [15], in experiment [16], in experiment [17], in experiment [18] and in [20] was “inactive” throughout. Further, the Potency result in [19] is “inactive”. The activity, negative = inhibition in experiment [2] (parasite line A) is 2.01% (inactive); in experiment [2] (parasite line B), -6.18% (inactive).

Turning to `C=C1C(n2cnc3c(=O)[nH]c(N)nc32)C[C@H](O)[C@H]1CO` (stereo partly specified), the Potency result in [1], in experiment [4], in experiment [6], in experiment [7], in experiment [8] and in experiment [9] was “inactive” each time. Further, the Potency result in experiment [10], in [11], in experiment [12], in experiment [14], in experiment [15] and in experiment [17] was “inactive” throughout. In addition, the Potency entry in experiment [18], in experiment [20] and in experiment [19] was “inactive” throughout. For the same compound, the figures for the activity, negative = inhibition in experiment [2] (parasite line A) and in experiment [2] (parasite line B) were 9.61% (inactive) and -7.65% (inactive), respectively.

For `CNC1=CN(O)C(c2ccccc2)=c2cc(Cl)ccc2=N1`, the Potency result in experiment [1], in [11], in experiment [13] and in experiment [18] was “inactive” each time. Further, the Potency in experiment [2] (parasite line A) was 3550 nM (active); in experiment [2] (parasite line B), 2.24 µM (active) and 11.2 µM (active); in [3], 1000 nM (active); in [4], 4470 nM (active); in experiment [6] it was 100 nM (active); in experiment [7], 4260 nM (active). Also, the Potency in experiment [8] was 4260 nM (active); in [9] it was 4260 nM (active); in experiment [12] it was 8910 nM (active); in experiment [14], 6310 nM (active); in experiment [15], 3790 nM (active); in experiment [16], 4470 nM (active). Further, the Potency in experiment [17] is 3.79 µM (active) and inactive; in experiment [19], 2510 nM (active).

`CC1CCC(O)C/C1=C\C=C1/CCCC2(C)C1CCC2C(C)/C=C/C(C)C(C)C` (stereo unspecified): the Potency result in experiment [1], in [4], in [5], in experiment [6], in [7] and in experiment [8] was “inactive” throughout. For the same compound, the Potency result in experiment [9], in experiment [10], in experiment [11], in [12], in experiment [13] and in experiment [14] was “inactive” in each case. In addition, the Potency entry in experiment [15], in experiment [16], in [17], in experiment [18] and in [19] was “inactive” each time. Moreover, the activity, negative = inhibition in [2] (parasite line A) was -1.73% (inactive); in [2] (parasite line B), -28.9% (inactive).
